HCMV antiviral = human cytomegalovirus inhibition; activity change, negative = inhibition, % at 57.5 µM; AID 1259415; 4.5% of 410,000 active; HFF cells, HCMV-luciferase reporter, 72 h; active compounds read low; in the data active means activity change below about -60%; inconclusive means no clear call, values can overlap the other calls; inactive means above about -39%
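Compounds were evaluated in HFFs infected with an HCMV luciferase reporter virus (MOI 1 PFU/cell). Luciferase in lysates collected 72 h post infection served as the replication measure.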
LASV entry inh = Lassa virus entry inhibition. Lassa virus pseudotype entry inhibition, cell reporter. 1.2% of 300,000 active. Potency, µM (top dose mostly 37.9 µM), usual class: inhibitors; calls by dose curve; tested in HEK293 cells; further: nearly all actives have a fitted effect of over 50% in size
Marburg entry inh = inhibitors of Marburg virus binding or cell entry | Potency, µM (top dose mostly 37.8 µM), usual class: inhibitors | Marburg virus pseudotyped entry inhibition, cell reporter | 1.8% of 300,000 active | AID 540276; calls by dose curve; tested in HEK293 cells
FMDV antiviral = antivirals against foot and mouth disease virus; FMDV antiviral cell-based qHTS; Potency, µM (titrated, usually from 57.9 µM), usual class: inhibitors; 1.2% of 410,000 active; calls by dose curve; tested in HEK293T cells; further: read-out not given here; nearly all actives have a fitted effect of over 45% in size
Hits are given with their value; – = inactive; ? = inconclusive; · = no result given; ! = not confirmed by another sample. Hits are enriched below; roughly 6.2% of the tested compounds scored in any of these assays.

SMILES | HCMV antiviral | LASV entry inh | Marburg entry inh | FMDV antiviral
c1ccc(Cc2nnc(-c3ccccc3)o2)cc1 | -96 | – | ? | –
CCNC(=S)NNC(=O)c1ccccn1 | – | ? | ? | –
COc1ccc(CN2CCCC(C(=O)c3ccccc3SC)C2)cc1O (stereo not given) | – | · | · | –
COc1cccc2c1C(CO)N1C(C#N)C3CC(C(=O)O)C(C1C2)N3C (stereo not given) | -77 | · | · | –
COc1ccc(-c2coc3c2c(C)cc2oc(=O)c(CC(=O)O)c(C)c23)cc1 | – | – | – | –
S=C(NCCSCc1ccc(Cl)cc1)Nc1ccccc1 | -68 | ? | – | –
CCOP(=O)(OCC)c1c2c(cc3ccc(Cl)cc13)CCC2 | – | · | · | ·
Cc1cc(N=O)no1 | – | · | · | ·
Cc1cc(=O)n2[nH]c(-c3ccc(C(C)(C)C)cc3)cc2n1 | -63.3 | ? | ? | –
COc1cccc(CNC(=O)C2CCN(S(=O)(=O)c3ccc4c(c3)C(C)(C)C(=O)N4C)CC2)c1 | – | · | · | ·
Cc1ccc(Sc2nnc(Cc3ccccc3)c3ccccc23)cc1 | -88.1 | – | ? | ?
CN(C)c1ccc(/C=C2\C(=O)Nc3ccccc32)cc1 | · | ? | 2µM | –
Cc1ccc(/C(O)=C2\C(=O)C(=O)N(Cc3ccco3)[C@@H]2c2cccs2)cc1 | · | · | – | ·
Cc1nc2ccccc2n1/N=C/c1ccc([N+](=O)[O-])o1 | -67 | ? | 15µM | ·
Cc1cc(C(=O)Cn2nc(C(=O)O)c3ccccc3c2=O)c(C)n1CCc1ccc(F)cc1 | – | ? | 5.62µM | –
Cc1nc(-c2c(-c3ccc(O)cc3O)noc2C(F)(F)F)cs1 | -67 | ? | ? | 35µM
COc1cc2c(cc1OC)-c1c(OC)c(OC)c(OC)c3ccnc(c13)C2=O | · | ? | 18µM | ?
O=C(NNc1c2ccccc2nc2ccccc12)c1ccc(O)cc1 | ? | ? | 5.8µM | –
Cn1c(=O)c2c(nc(Sc3ncccn3)n2Cc2ccc(Cl)cc2)n(C)c1=O | -61 | · | · | ?
COc1cc([C@@H]2C(C#N)=C(N)Oc3cc(C)n(CCN4CCOCC4)c(=O)c32)cc(OC)c1OC | · | · | – | ·
CC(CCN1CCCc2nc(C)c(C)cc21)=NOC[C@@H](O)[C@H]1O[C@@H]2OC(C)(C)O[C@H]2[C@@H]1O | · | ? | – | ·
Clc1ccc2[nH]c3c(NCCN4CCOCC4)ncnc3c2c1 | – | ? | – | –
c1nc(NC2CC2)c2cc(-c3ccoc3)ccc2n1 | · | · | · | –
CCCCCCNC(=O)O[C@H]1Cn2c(=O)ccc(=O)n2[C@@H]2CN(S(=O)(=O)c3ccc(C)cc3)C[C@]12O | -89 | · | · | 18µM
COc1cc(CNc2nnnn2C)ccc1OCc1ccc(F)cc1Cl | – | · | · | –
SMILES | HCMV antiviral | LASV entry inh | Marburg entry inh | FMDV antiviral
Cc1nn(C)cc1CNC(=O)c1cc2n(n1)C(C(F)(F)F)CC(c1cccs1)N2 (stereo not given) | ? | ? | – | ·
CCOc1ccc(NC(=O)c2cc(SC)ccc2Cl)cc1 | ? | – | ? | –
O=C(N/N=C/c1ccc2c(c1)OCO2)c1ccc2c(c1)OCCO2 | – | ? | ? | –
NC[C@H](O)c1ccc(O)c(O)c1 | – | ? | 14µM! | –
COc1ccc(-c2nc(-c3ccccc3)ncc2S(C)(=O)=O)cc1 | – | – | – | –
OCCNc1c2ccccc2nc2ccccc12 | -100.9 | – | ? | –
CC(C)C(C)NC(=O)COc1ccc(-c2ccccc2)cc1 (stereo not given) | – | – | – | –
CCN(C(=O)CSc1nc2ccccc2n1Cc1ccccc1C#N)c1ccccc1 | – | – | · | –
COc1ccc(/C=N/Nc2nnc(-c3ncc[nH]3)c3ccccc23)cc1 | · | – | – | ?
COCCNC(=S)N/N=C(\C)c1ccc2cc(OC)ccc2c1 | -75 | 8.2µM | ? | –
CC(C)CNC(=O)c1cccc(NC(=O)c2ccc(Cl)c([N+](=O)[O-])c2)c1 | – | ? | ? | 28.2µM
COc1cccc(NC(=O)CN(C)C(=O)CNC(=O)c2ccc(Oc3ccccc3)cc2)c1 | – | – | – | –
COCC(=O)N1CCC2(CCCN(Cc3ccccc3OC)C2)CC1 | · | · | · | –
CN1C/C(=C/c2ccsc2)C(=O)/C(=C/c2ccsc2)C1 | -86 | ? | 5µM | 28µM
CC(=O)c1c(C(C)=O)c(C)n(-c2cccc([N+](=O)[O-])c2)c1C | – | – | – | –
Cc1ccc(-c2cc(C(=O)N3CCOCC3)no2)cc1 | -61 | · | 2µM | –
Oc1ccc(CN2CCCc3ccccc32)c2cccnc12 | · | 4.5µM | ? | –
COc1cc(N/N=C/c2ccccc2O)ncn1 | -103.3 | ? | ? | –
O=c1c2cc(F)ccc2sn1-c1ccccc1 | – | · | · | –
OC(c1cc(-c2cccc(Cl)c2)nc2ccccc12)C1CCCCN1 (stereo not given) | -98 | ? | 11µM | ?
Cc1cc([N+](=O)[O-])c2[nH]c(C(=O)N/N=C/c3ccccc3C(=O)O)c(-c3ccccc3)c2c1 | -80.2 | – | – | –
Cc1ccccc1/C=C/C1=NCCN1 | – | ? | 11µM | –
CC(=O)Nc1ccc(NC(=O)c2nc(S(=O)(=O)Cc3ccccc3)ncc2Cl)cc1 | -86 | · | · | 32µM
O=C(NCCN1Cc2ccccc2OC(c2ccsc2)C1)c1cncs1 (stereo not given) | · | · | · | –
O=C(Nc1nc2ccc3ccccc3c2s1)c1ccc(N2CCCCC2)c([N+](=O)[O-])c1 | ? | – | – | –
SMILES | HCMV antiviral | LASV entry inh | Marburg entry inh | FMDV antiviral
COC1=CC2C(=O)C(C(c3ccccc3)C2C)C1(C)O (stereo not given) | · | · | – | ·
O=C(CCN1C(=O)c2ccccc2S1(=O)=O)Nc1ccc(Cl)cc1 | -78 | – | – | –
COc1ccc(Cl)cc1-c1ccc2c(c1)COCC(=O)N2C | – | · | · | ·
CCOc1ccccc1N(CC(=O)NCC1CCCO1)C(=O)CNS(=O)(=O)c1ccccc1 (stereo not given) | -69 | – | – | –
O=C(c1ccco1)N1CCN(Cc2cccc3ccccc23)CC1 | – | 10µM | 5µM | –
CC(=O)Nc1cccc(NC(=O)CSc2nccn2C2CCCC2)c1 | ? | – | · | –
CCCC(=O)Nc1ccc2nc(SCCOc3ccccc3)sc2c1 | -60 | – | – | –
O=[N+]([O-])c1cccc2c(N3CCCC3)ccnc12 | -106 | ? | ? | ?
C/C(=N\NC(=O)c1ccccc1-n1cccc1)c1ccccn1 | -99.2 | · | · | ?
CC(=O)Nc1ccc(N(CC(O)Cn2c3ccccc3c3ccccc32)S(=O)(=O)c2ccc(C)cc2)cc1 (stereo not given) | – | 11.2µM | ? | ?
C=CCSc1nccc(-c2nn(-c3ccc(C)cc3)ccc2=O)n1 | – | 3.2µM | ? | –
CCCNCc1cc(OC)c(OCc2ccccc2)cc1Br | – | – | 11.2µM | –
c1csc(C2=Nn3c(nnc3-c3ccncc3)SC2)c1 | -81 | – | – | –
CCOc1cc(C(=O)N/N=C/c2ccoc2)cc(OCC)c1OCC | -88 | · | · | –

Bioassay records as filed in PubChem.
